Data taken from PubChem BioAssay.
Activity calls are given as the source filed them. Unless noted, the rule behind the calls is not given here.

Columns and labels:
[1] = HepG2 liver cancer cell viability effects, profiling panel, resazurin fluorescence, 24 h, PK04 Diversity Set (AID 1172); details: higher = more signal
[2] = basal S. cerevisiae growth modulation, no modifier, primary screen, OD600, strain BY4716, 24 h, basal condition (AID 1173); details: OD600, 24 h, higher = more signal, called active from +8 up or from −8 down
[3] = MM1S myeloma cell viability, profiling panel, resazurin fluorescence, basal, 24 h, PK04 Diversity Set (AID 1174); details: higher = more signal, called active from +8 up or from −8 down;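 note: MM1S multiple myeloma cell line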
[4] = target: Dihydroorotate dehydrogenase (quinone), mitochondrial (Plasmodium falciparum (isolate 3D7)) (UniProt Q08210); assay: PfDHODH enzyme inhibitors, primary screen, biochemical, C-terminal His tag, absorbance 600 nm (AID 1175); details: DCIP absorbance 600 nm, higher = more signal, called active from +8 up or from −8 down;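 note: recombinant parasite enzyme with a five histidine tag at its C terminus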
[5] = P. aeruginosa biofilm formation inhibitors, primary screen, strain PAO1, LB-PBS medium, absorbance 600 nm (AID 1176); details: P. aeruginosa PAO1 growth/biofilm, A600, 12 h; higher = more signal
[6] = S. cerevisiae RM11-1a growth modifiers, primary screen, strain RM11-1a, OD600, basal, 24 h (AID 1177); details: OD600, 24 h, higher = more signal, called active from +8 up or from −8 down;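 note: cultures grown under basal conditions with no added stressor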
[7] = E. coli acrAB mutant growth effects, primary screen, E. coli filamentation inducers, strain DRC39, OD650, 24 h (AID 1178); details: higher = more signal, called active from +8 up or from −8 down;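 note: growth measured as culture turbidity by optical density at 650 nm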
[8] = E. coli acrAB mutant growth effects, primary screen, E. coli filamentation inducers, strain DRC39, OD650, 48 h (AID 1179);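 note: screen aims at cell division blockers that make cells filament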; details: E. coli DRC39 delta-acrAB growth, higher = more signal, called active from +8 up or from −8 down
[9] = RPMI8226 myeloma cell viability, profiling panel, resazurin fluorescence, basal, 24 h, PK04 Diversity Set (AID 1180); details: higher = more signal;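 note: RPMI8826 multiple myeloma cell line at 5000 cells per well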
[10] = target: E3 ubiquitin-protein ligase XIAP (Homo sapiens) (UniProt P98170); assay: XIAP binders, primary screen, biophysical, small-molecule microarray, fluorescence 635 nm (AID 1181); details: small-molecule microarray binding, higher = more signal;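 note: score merges 667 nm emission and signal to noise over triplicate slides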
[11] = tested on: XIP peptide (Xip251-270) binding; assay: small-molecule binders of XIP peptide, primary screen, biochemical, small-molecule microarray, fluorescence 635/667 nm, 0.1 µg/mL protein (AID 1182); details: fluorescent protein binding, 635 nm, higher = more signal, called active from +8 up or from −8 down
XIP peptide (Xip251-270) = assay: small-molecule binders of XIP peptide, primary screen, biochemical, small-molecule microarray, fluorescence 635/667 nm, 0.5 µg/mL protein (AID 1183); details: small-molecule microarray binding, fluorescence 635 nm; higher = more signal
[12] = Plasmodium falciparum growth inhibition, primary screen, strain 3D7, DAPI fluorescence, 100 nL (AID 1184);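 note: parasites grown inside human red blood cells in medium with human serum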; details: P. falciparum 3D7 growth, 3 d, higher = more signal
[13] = target: Homeobox protein Hox-A13 (Mus musculus) (UniProt Q62424); assay: inhibitors of HoxA13-DNA binding, primary screen, biochemical, fluorescence polarization, labeled oligonucleotide (AID 1185); details: 15 min, higher = more signal, called active from +8 up or from −8 down
[14] = inhibitors of hydroxyurea-induced Chk1 phosphorylation, primary screen, imaging, HeLa, phospho-Chk1 antibody, percent positive cells (AID 1186); details: hydroxyurea-induced phospho-Chk1 immunofluorescence imaging, higher = more signal
[15] = inhibitors of hydroxyurea-induced Chk1 phosphorylation, primary screen, imaging, HeLa, phospho-Chk1 nuclear intensity (AID 1187); details: hydroxyurea-induced phospho-Chk1 immunofluorescence imaging, higher = more signal

Sequence of Dihydroorotate dehydrogenase (quinone), mitochondrial (Plasmodium falciparum (isolate 3D7)) (Q08210 whole entry, looked up): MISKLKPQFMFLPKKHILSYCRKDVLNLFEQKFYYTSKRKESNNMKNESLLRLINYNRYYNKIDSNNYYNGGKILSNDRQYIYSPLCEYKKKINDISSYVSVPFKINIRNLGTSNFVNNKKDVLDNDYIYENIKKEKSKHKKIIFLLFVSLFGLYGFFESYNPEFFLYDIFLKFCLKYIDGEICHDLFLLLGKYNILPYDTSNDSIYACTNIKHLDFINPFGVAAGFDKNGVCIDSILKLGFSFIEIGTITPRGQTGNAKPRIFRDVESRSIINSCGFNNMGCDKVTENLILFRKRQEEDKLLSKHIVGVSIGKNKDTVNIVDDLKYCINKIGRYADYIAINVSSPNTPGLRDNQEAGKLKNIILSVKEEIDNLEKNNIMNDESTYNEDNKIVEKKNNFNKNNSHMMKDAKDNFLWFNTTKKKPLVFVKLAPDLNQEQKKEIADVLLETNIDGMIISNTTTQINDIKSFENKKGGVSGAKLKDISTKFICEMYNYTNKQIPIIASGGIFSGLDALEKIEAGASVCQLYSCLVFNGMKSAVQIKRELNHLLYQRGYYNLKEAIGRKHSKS
Sequence of E3 ubiquitin-protein ligase XIAP (Homo sapiens) (P98170 whole entry, looked up): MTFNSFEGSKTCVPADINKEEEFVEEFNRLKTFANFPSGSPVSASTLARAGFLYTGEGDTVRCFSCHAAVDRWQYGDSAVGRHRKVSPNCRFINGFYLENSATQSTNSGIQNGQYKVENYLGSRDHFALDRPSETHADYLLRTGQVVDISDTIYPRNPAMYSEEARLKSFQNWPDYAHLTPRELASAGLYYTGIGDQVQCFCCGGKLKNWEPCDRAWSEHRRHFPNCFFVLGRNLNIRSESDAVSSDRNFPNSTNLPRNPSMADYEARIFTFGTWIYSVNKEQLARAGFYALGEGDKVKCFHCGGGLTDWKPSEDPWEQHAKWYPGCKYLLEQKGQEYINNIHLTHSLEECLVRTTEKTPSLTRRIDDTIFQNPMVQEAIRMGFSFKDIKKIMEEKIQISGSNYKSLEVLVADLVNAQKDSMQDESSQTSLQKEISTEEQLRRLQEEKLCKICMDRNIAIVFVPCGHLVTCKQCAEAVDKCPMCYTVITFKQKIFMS
Sequence of Homeobox protein Hox-A13 (Mus musculus) (Q62424 whole entry, looked up): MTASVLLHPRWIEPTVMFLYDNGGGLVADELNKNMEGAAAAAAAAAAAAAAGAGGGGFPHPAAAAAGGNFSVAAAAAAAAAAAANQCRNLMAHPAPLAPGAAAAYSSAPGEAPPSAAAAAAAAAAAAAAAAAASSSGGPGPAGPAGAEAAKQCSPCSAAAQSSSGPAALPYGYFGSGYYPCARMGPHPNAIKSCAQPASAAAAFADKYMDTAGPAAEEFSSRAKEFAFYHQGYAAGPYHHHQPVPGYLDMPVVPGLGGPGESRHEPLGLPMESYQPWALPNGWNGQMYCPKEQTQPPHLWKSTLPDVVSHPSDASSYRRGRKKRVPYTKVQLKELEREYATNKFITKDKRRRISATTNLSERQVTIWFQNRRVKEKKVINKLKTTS

SMILES	z-score [1]	z-score [2]	z-score [3]	composite z-score [4]	z-score [5]	z-score [6]	z-score [7]	z-score [8]	z-score [9]	composite z-score [10]	composite z-score [11]	composite z-score (XIP peptide (Xip251-270))	z-score [12]	z-score [13]	z-score [14]	z-score [15]
O=C1C2C=CC(C(O)C3CCCCC3)N(Nc3ccc([N+](=O)[O-])cc3)C2C(=O)N1c1ccccc1 (centres undefined)	-1.13	0.581 (inactive)	-0.772 (inactive)	1.14 (inactive)	0.409 (inactive)	1.09 (inactive)	-0.915 (inactive)	-1.96 (inactive)	-0.675	0.242	-0.375 (inactive)	0.526	-1.5	-2.33 (inactive)	-0.0882 (inactive)	-0.177 (inactive)
COc1ccc(CCNC(=O)[C@@]2(C)c3ccccc3C(=O)N(Cc3cc(F)cc(C(F)(F)F)c3)[C@H]2c2ccc(CO)cc2)cc1	-0.469	-0.513 (inactive)	1.02 (inactive)	0.917 (inactive)	0.593 (inactive)	1.1 (inactive)	0.568 (inactive)	0.453 (inactive)	0.652	0.003	0.17 (inactive)	0.464	-1.49	-4.2 (inactive)	0.027 (inactive)	0.116 (inactive)
COCCOC(=O)N1C(=O)[C@@]2(c3cc(C#Cc4ccc(OC)cc4)ccc31)[C@H](c1ccccc1OCCO)N1[C@H](c3ccccc3)[C@H](c3ccccc3)OC(=O)[C@H]1[C@@H]2C(=O)N1CCN(c2ncccn2)CC1	0.214	2.12 (inactive)	-0.539 (inactive)	0.478 (inactive)	1.64 (inactive)	3.89 (inactive)	0.0722 (inactive)	0.857 (inactive)	0.0636	0.397	-0.349 (inactive)	0.59	-1.86	0.484 (inactive)	0.0768 (inactive)	0.273 (inactive)
Cc1ccc(C(C)CC(O)C2C=CC3C(=O)N(c4ccccc4)C(=O)C3N2Nc2ccc([N+](=O)[O-])cc2)o1 (centres undefined)	0.836	0.124 (inactive)	-0.171 (inactive)	-0.071 (inactive)	1.14 (inactive)	0.315 (inactive)	-0.975 (inactive)	0.178 (inactive)	0.263	0.152	0.099 (inactive)	0.839	-1.1	-3.75 (inactive)	0.161 (inactive)	0.568 (inactive)
O=C1C[C@]2(c3ccc([N+](=O)[O-])cc3)C(=O)N(CCN3CCOCC3)c3cc(CO)ccc3[C@H]2N1C1CCCCC1	-0.592	-0.0979 (inactive)	-0.399 (inactive)	-7.11 (inactive)	0.0993 (inactive)	-0.974 (inactive)	1.06 (inactive)	1.66 (inactive)	0.186	-0.16	1.2 (inactive)	0.314	0.476	-2.02 (inactive)	-0.533 (inactive)	-0.355 (inactive)
O=C(NCc1ccc(F)cc1)[C@H]1C[C@H]2C(=O)N[C@@H](Cc3ccccc3)C(=O)N2[C@H]1c1ccc(O)cc1	-0.354	1.41 (inactive)	0.396 (inactive)	-0.0513 (inactive)	-0.0185 (inactive)	1.23 (inactive)	0.222 (inactive)	-0.324 (inactive)	0.512	-0.224	0.114 (inactive)	0.832	-0.237	-1.6 (inactive)	-0.762 (inactive)	-0.352 (inactive)
CCN(CC)c1ccc(N2CC=CC34O[C@@H]5/C=C\CCCOC(=O)C5[C@H]3C(=O)N(CCO)[C@@H]4C2=O)cc1 (some centres undefined)	-1.46	0.245 (inactive)	-0.0391 (inactive)	0.174 (inactive)	-0.606 (inactive)	0.747 (inactive)	-1.16 (inactive)	-1.26 (inactive)	0.547	0.56	0.482 (inactive)	0.643	-1.52	-5.79 (inactive)	0.225 (inactive)	0.161 (inactive)
O=C1OCC=C[C@H]2OC34C=CCN(CCN5CCOCC5)C(=O)[C@H]3N(CCCO)C(=O)[C@@H]4[C@@H]12 (some centres undefined)	-0.31	-0.187 (inactive)	-1.4 (inactive)	-0.283 (inactive)	-0.385 (inactive)	0.451 (inactive)	-0.514 (inactive)	-1.15 (inactive)	-0.0279	0.0222	-0.0676 (inactive)	-0.0046	-1.83	-4.01 (inactive)	0.2 (inactive)	0.099 (inactive)
C=CCOC(=O)[C@@H]1[C@H]2C(=O)O[C@H](c3ccccc3)[C@H](c3ccccc3)N2[C@H](c2ccc(OCCOC(=O)[C@@H]3C[C@@H]4C(=O)N[C@@H](CCCC[N+](C)(C)C)C(=O)N4[C@@H]3c3cccc(OCCO)c3)cc2)[C@@]12C(=O)Nc1ccc(I)cc12	1.34	-1.21 (inactive)	-0.669 (inactive)	-5.39 (inactive)	1.18 (inactive)	1.98 (inactive)	-0.62 (inactive)	-0.659 (inactive)	-0.847	-0.126	1.18 (inactive)	0.786	0.0875	6.23 (inactive)	-0.558 (inactive)	0.16 (inactive)
